Assay [1] in a line: Quantitative High-Throughput drug screen in 47 multiple myeloma cell lines against the NCATS MIPE library collection: JJN3_DSMZ cell viability assay (AID 1918966; also: nearly all actives have a fitted effect of over 50% in size; also: potency is read from the fitted curve at half-maximal effect). An outline of the steps: (§1)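 qHTS of the MIPE 4.0 collection: 500 myeloma cells/well, 48 h drug exposure at 37C in 5% CO2, then CellTiter-Glo for 5 min at room temperature before luminescence reading.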
Assay [2] is described as follows: Quantitative High-Throughput drug screen in 47 multiple myeloma cell lines against the NCATS MIPE library collection: H1112_PLB cell viability assay (AID 1918967; also: nearly all actives have a fitted effect of over 30% in size). In outline:
as §1

Assay [3] can be described thus: Quantitative High-Throughput drug screen in 47 multiple myeloma cell lines against the NCATS MIPE library collection: KMS27_JCRB cell viability assay (AID 1918970). Also: nearly all actives have a fitted effect of over 30% in size. Also: potency is read from the fitted curve at half-maximal effect. An outline of the steps: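 ATP-based viability (CellTiter-Glo luminescence) is measured in cells treated 48 h with approved and investigational drugs at 37 °C. Controls are DMSO-only wells for full viability and media-only wells for none.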

Assay [4] in a line: Quantitative High-Throughput drug screen in 47 multiple myeloma cell lines against the NCATS MIPE library collection: INA6_PLB cell viability assay (AID 1918965; also: nearly all actives have a fitted effect of over 55% in size; also: potency is read from the fitted curve at half-maximal effect). In outline:
(§2)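 Relative luminescence from CellTiter-Glo served as the viability signal, referenced to DMSO-treated (100%) and cell-free medium (0%) controls. Treatment lasted 48 hours at 37C with 500 cells per well.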

A short description of assay [5]: Quantitative High-Throughput drug screen in 47 multiple myeloma cell lines against the NCATS MIPE library collection: KMS12PE_JCRB cell viability assay (AID 1918972). Also: nearly all actives have a fitted effect of over 30% in size. Also: potency is read from the fitted curve at half-maximal effect. An outline of the steps:
as §2

Assay [6] can be described thus: Quantitative High-Throughput drug screen in 47 multiple myeloma cell lines against the NCATS MIPE library collection: KMS20_JCRB cell viability assay (AID 1918973). Also: nearly all actives have a fitted effect of over 45% in size. Also: potency is read from the fitted curve at half-maximal effect. An outline of the steps:
as §1

Assay [7] in a line: Quantitative High-Throughput drug screen in 47 multiple myeloma cell lines against the NCATS MIPE library collection: Karpas25_ECACC cell viability assay (AID 1918968; also: nearly all actives have a fitted effect of over 35% in size; also: potency is read from the fitted curve at half-maximal effect). An outline of the steps: as §1
Assay [8] is described as follows: Quantitative High-Throughput drug screen in 47 multiple myeloma cell lines against the NCATS MIPE library collection: KMS12BM_JCRB cell viability assay (AID 1918971). Also: nearly all actives have a fitted effect of over 35% in size. Also: potency is read from the fitted curve at half-maximal effect. In outline: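 Luminescent ATP measurement with CellTiter-Glo gives viability, scaled between DMSO-only wells (100%) and media-only wells (0%). Cells, 500 per well, faced library compounds for 48 hours at 37C.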

A short description of assay [9]: Quantitative High-Throughput drug screen in 47 multiple myeloma cell lines against the NCATS MIPE library collection: KMS21BM_JCRB cell viability assay (AID 1918974). The following applies: ATP luminescence, 48 h; viability: at 45.8 µM (top of the series) unless noted. An outline of the steps:
as §1

Inconclusive results are not listed. Active and inactive are the calls of the source. Calls follow the shape of the dose curve; as a rule, active = well fitted cell-killing curve with a large enough effect; inconclusive = small, poorly fitted or top-dose-only effect, or effect the other way; inactive = no such curve, though single readings can be large or run the other way.

For `Cc1cnc(Nc2ccc(OCCN3CCCC3)cc2)nc1Nc1cccc(S(=O)(=O)NC(C)(C)C)c1`, the Potency in assay [1] is 0.296 µM (active). In addition, the Potency entry in assay [2] is “inactive”.
Turning to `CC1(C)SCCN(S(=O)(=O)c2ccc(OCC#CCO)cc2)[C@@H]1C(=O)NO`, the Potency result in [1], in assay [2] and in [3] was “inactive” in each case.
Take `CNC[C@H](O)c1cccc(O)c1`: the Potency entry in [4], in assay [2] and in assay [5] was “inactive” throughout.
Consider `NC(=O)c1ccc(-c2nc(-c3ccc4c(c3)OCO4)c(-c3ccccn3)[nH]2)cc1`, for which, in [1], the Potency is 0.0042 µM (active). Further, the Potency entry in [2], in [5] and in assay [6] was “inactive” throughout.
`Cc1[nH]c(=O)c(C#N)cc1-c1ccncc1`: the Potency in assay [4] is 14.8 µM (active); in assay [7], 9.35 µM (active); in assay [3], 1.32 µM (active). Also, the Potency result in assay [8] was “inactive”.
In the case of `O=C(C1CC1)N1CC[C@@H](Cn2c(-c3ccc(-c4ccc5occc5c4)cc3)nc3cnccc32)C1`, the figures for the Potency in assay [4] and in assay [5] were 20.9 µM (active) and 29.6 µM (active), respectively. In addition, the Potency entry in [2] was “inactive”.
On to `CCOc1cc(C(=O)Nc2ccc(Cl)c(-c3nc4ccccc4[nH]3)c2)cc(OCC)c1OCC`, for which the values for the Potency in assay [4] and in assay [6] were 11.8 µM (active) and 1.48 µM (active), respectively.
In the case of `NCCCC(N)(C(=O)O)C(F)F` (configuration not stated), the Potency in assay [1] was 20.9 µM (active); in assay [7], 0.166 µM (active). The Potency entry in [3], in assay [8] and in [5] was “inactive” each time.
`CN(C)C(=O)c1ccc(S(=O)(=O)c2ccc(NC(=O)[C@@](C)(O)C(F)(F)F)c(Cl)c2)cc1`: the values for the Potency in assay [7] and in [3] were 3.72 µM (active) and 14.8 µM (active), respectively.
As to `CC1(C)Cc2c(-c3ccccc3)c(-c3ccc(Cl)cc3)c(CC(=O)O)n2C1`, the Potency in assay [1] and in assay [8] was 20.9 µM (active) throughout.
As for `c1ccc([C@H]2CN3CCSC3=N2)cc1`, the Potency entry in assay [8] and in assay [9] was “inactive” throughout.
In the case of `Clc1cccc(Cl)c1NC1=NCCN1`, the Potency result in assay [2], in assay [7], in assay [3], in assay [5] and in assay [6] was “inactive” throughout.

Source of the values: PubChem BioAssay (NCATS).
